# Reference: paper PMC5540273 (PLoS ONE, 2017)
# System: BMPR1B
# Details: concentration: 1 μM, replicates: in singlicate; n = 1
# 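Also: KINOMEscan kinase panel screen.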
row,SMILES,%Inh
1,Cc1c2ccc(N(C)c3ccnc(Nc4cccc(S(N)(=O)=O)c4)n3)cc2nn1Cc1ccccc1.Cl.Cl [GW787226],0%
2,Fc1ccc(-c2ncn(CCCN3CCOCC3)c2-c2cccnc2)cc1 [SB-211743],0%
3,COc1ccc(Nc2ncc(C#N)c(Nc3ccccc3C(N)=O)n2)cc1N1CCN(C)CC1.Cl [GSK1558669],80%
4,O=c1cc(N2CCOCC2)nc2n(Cc3cccc4ccccc34)ccn12 [GSK2333389],0%
5,CCc1nc(-c2cccc(C)c2)c(-c2ccnc(NCc3ccccc3)c2)s1,0%
6,O=C(NCCNc1ccnc(Nc2ccc(F)cc2)n1)c1cc2ccccc2s1 [GSK1379874],0%
7,O=C(NCCNc1ccnc(Nc2ccc(F)cc2)n1)Nc1ccccc1F [GSK1379880],0%
8,CC(C)(CN)c1nc(-c2ccc(Cl)c(O)c2)c(-c2ccncc2)[nH]1.O=C(O)C(F)(F)F [SB-477794],99.9%
9,CN(C(=O)c1ccc(-c2cc(-c3c[nH]nc3-c3ccccn3)ccn2)cc1)C1CCOCC1 [GW810083],0%
10,O=C(Nc1n[nH]c2cc(-c3cccc(F)c3)ccc12)C1CC1 [SB-735464],65%
11,Cc1nnc(-c2ccc(C)c(-c3ccc(C(=O)Nc4ccc(NS(C)(=O)=O)cc4)cc3)c2)o1 [GW702865],0%
12,COc1ccc(S(=O)(=O)NC2CCN(c3cc(C)nc(Nc4cccc(C#N)c4)n3)CC2)cc1.O=C(O)C(F)(F)F [GSK1653539],0%
13,O=C(NOCC1CC1)c1ccc(F)c(F)c1Nc1ccc(I)cc1Cl,0%
14,COc1cc2c(cc1OC[C@@H](O)CO)ncc1c3ccc(C#N)cc3[nH]c21,0%
15,NS(=O)(=O)CCc1cccc(Nc2nccc(-c3c(-c4cccc(NC(=O)c5c(F)cccc5F)c4)nn4ccccc34)n2)c1 [GSK336735],0%
16,COc1ccc(CNC(=O)NC2CCN(c3ccnc(Nc4ccc(OC)cc4)n3)C2)cc1 (centres unmarked) [GSK1379727],0%
17,c1ccc(-c2cc(-c3c[nH]nc3-c3ccccn3)ccn2)cc1 [GW576604],0%
18,Cn1cc(-c2ccc3c(c2)CCN3C(=O)Cc2ccccc2Cl)c2c(N)ncnc21 [GSK2608885],0%

row,SMILES,%Inh
1,Cc1nnc(-c2ccc3ncc(-c4ccc(S(C)=O)cc4)n3c2)o1 (centres unmarked),16%
2,Cc1ccc(NC(=O)c2ccnc(N3CCN(C)CC3)c2)cc1-c1ccc(C(=O)NCC2CC2)cc1 [GW775604],0%
3,CN(C1=C(c2ccccc2)C(=O)NC1=O)c1ccccc1 [SB-334860],0%
4,Cc1ccc(C(=O)NCC(N)=O)cc1-n1c(C)cc(OCc2ccc(F)cc2F)c(Br)c1=O,0%
5,NCC(NC(=O)c1cc(-c2cn[nH]c2)c(-c2ccnc3[nH]ccc23)s1)c1ccccc1.O=C(O)C(F)(F)F.O=C(O)C(F)(F)F (centres unmarked) [GSK1325775],80%
6,CNc1ncnc2[nH]ncc12 [SKF-18355],0%
7,CCCCCc1nc2c(N)ncnc2n1CCCCC [SKF-97255],0%
8,C[C@@H](Oc1cc(-n2cnc3ccc(NC(=O)NC(C)(C)C)cc32)sc1C(N)=O)c1ccccc1Cl [GSK346294],0%
9,Cl.Oc1cccc(Nc2ccnc3cc(-c4ccncc4)ccc23)c1 [GW494601],99.9%
10,O=C1NC(=O)C(N2CCc3ccccc32)=C1c1cccc(Cl)c1 [SB-408010],0%
11,Cc1cn2c(=O)cc(N3CCOCC3)nc2n1Cc1cccc(Cl)c1Cl [GSK2334006],0%
12,Cl.Cl.Cl.Fc1ccc(-c2ncn(C3CCNCC3)c2-c2ccnc(Nc3ccccc3)n2)cc1 [SB-238039],0%
13,N#Cc1c(N2CCOCC2)sc(-c2ccn[nH]2)c1-c1ccc(Cl)cc1,0%
14,CC(=O)Nc1ccc(COc2ccc(Nc3ccnc4cc(-c5ccccn5)ccc34)cc2)cc1.Cl [GW440148],0%
15,O=c1cc(N2CCOCC2)nc2n(Cc3cccc(C(F)(F)F)c3)ccn12 [GSK2297543],0%
16,Fc1ccc(-c2nn3c(OCC(F)(F)F)cccc3c2-c2ccncc2)cc1 [GW514784],0%
17,Cc1cccc(-c2nc(Nc3ccc4ncsc4c3)c3ccccc3n2)n1 [GW867588],0%

# System: BMPR2
# Details: concentration: 1 μM, replicates: in singlicate; n = 1
row,SMILES,%Inh
1,Cc1c2ccc(N(C)c3ccnc(Nc4cccc(S(N)(=O)=O)c4)n3)cc2nn1Cc1ccccc1.Cl.Cl [GW787226],1%
2,Fc1ccc(-c2ncn(CCCN3CCOCC3)c2-c2cccnc2)cc1 [SB-211743],16%
3,COc1ccc(Nc2ncc(C#N)c(Nc3ccccc3C(N)=O)n2)cc1N1CCN(C)CC1.Cl [GSK1558669],92%
4,O=c1cc(N2CCOCC2)nc2n(Cc3cccc4ccccc34)ccn12 [GSK2333389],0%
5,CCc1nc(-c2cccc(C)c2)c(-c2ccnc(NCc3ccccc3)c2)s1,9%
6,O=C(NCCNc1ccnc(Nc2ccc(F)cc2)n1)c1cc2ccccc2s1 [GSK1379874],15%
7,O=C(NCCNc1ccnc(Nc2ccc(F)cc2)n1)Nc1ccccc1F [GSK1379880],0%
8,CN(C(=O)c1ccc(-c2cc(-c3c[nH]nc3-c3ccccn3)ccn2)cc1)C1CCOCC1 [GW810083],24%
9,O=C(Nc1n[nH]c2cc(-c3cccc(F)c3)ccc12)C1CC1 [SB-735464],28%
10,Cc1nnc(-c2ccc(C)c(-c3ccc(C(=O)Nc4ccc(NS(C)(=O)=O)cc4)cc3)c2)o1 [GW702865],9%
11,COc1ccc(S(=O)(=O)NC2CCN(c3cc(C)nc(Nc4cccc(C#N)c4)n3)CC2)cc1.O=C(O)C(F)(F)F [GSK1653539],0%
12,O=C(NOCC1CC1)c1ccc(F)c(F)c1Nc1ccc(I)cc1Cl,0%
13,COc1cc2c(cc1OC[C@@H](O)CO)ncc1c3ccc(C#N)cc3[nH]c21,0%
14,NS(=O)(=O)CCc1cccc(Nc2nccc(-c3c(-c4cccc(NC(=O)c5c(F)cccc5F)c4)nn4ccccc34)n2)c1 [GSK336735],0%
15,COc1ccc(CNC(=O)NC2CCN(c3ccnc(Nc4ccc(OC)cc4)n3)C2)cc1 (centres unmarked) [GSK1379727],30%
16,c1ccc(-c2cc(-c3c[nH]nc3-c3ccccn3)ccn2)cc1 [GW576604],4%
17,Cn1cc(-c2ccc3c(c2)CCN3C(=O)Cc2ccccc2Cl)c2c(N)ncnc21 [GSK2608885],0%

row,SMILES,%Inh
1,Cc1nnc(-c2ccc3ncc(-c4ccc(S(C)=O)cc4)n3c2)o1 (centres unmarked),18%
2,Cc1ccc(NC(=O)c2ccnc(N3CCN(C)CC3)c2)cc1-c1ccc(C(=O)NCC2CC2)cc1 [GW775604],0%
3,CN(C1=C(c2ccccc2)C(=O)NC1=O)c1ccccc1 [SB-334860],0%
4,Cc1ccc(C(=O)NCC(N)=O)cc1-n1c(C)cc(OCc2ccc(F)cc2F)c(Br)c1=O,0%
5,NCC(NC(=O)c1cc(-c2cn[nH]c2)c(-c2ccnc3[nH]ccc23)s1)c1ccccc1.O=C(O)C(F)(F)F.O=C(O)C(F)(F)F (centres unmarked) [GSK1325775],4%
6,CNc1ncnc2[nH]ncc12 [SKF-18355],35%
7,CCCCCc1nc2c(N)ncnc2n1CCCCC [SKF-97255],40%
8,C[C@@H](Oc1cc(-n2cnc3ccc(NC(=O)NC(C)(C)C)cc32)sc1C(N)=O)c1ccccc1Cl [GSK346294],5%
9,Cl.Oc1cccc(Nc2ccnc3cc(-c4ccncc4)ccc23)c1 [GW494601],30%
10,O=C1NC(=O)C(N2CCc3ccccc32)=C1c1cccc(Cl)c1 [SB-408010],4%
11,Cc1cn2c(=O)cc(N3CCOCC3)nc2n1Cc1cccc(Cl)c1Cl [GSK2334006],0%
12,N#Cc1c(N2CCOCC2)sc(-c2ccn[nH]2)c1-c1ccc(Cl)cc1,17%
13,CC(=O)Nc1ccc(COc2ccc(Nc3ccnc4cc(-c5ccccn5)ccc34)cc2)cc1.Cl [GW440148],1%
14,O=c1cc(N2CCOCC2)nc2n(Cc3cccc(C(F)(F)F)c3)ccn12 [GSK2297543],0%
15,Fc1ccc(-c2nn3c(OCC(F)(F)F)cccc3c2-c2ccncc2)cc1 [GW514784],1%
16,Cc1cccc(-c2nc(Nc3ccc4ncsc4c3)c3ccccc3n2)n1 [GW867588],15%
